Compound activity as filed in PubChem.
G9a block – G9a (human) methyltransferase inhibition; AID 504332; Q96KQ7; G9a H3K9 monomethylation, AlphaScreen, 2 h; Potency, µM (doses to about 102 µM), for inactives: top-dose activity, negative = inhibition, usual class: inhibitors; 8.8% of 350,000 active; further: on the % scale 0 is the no-effect control and ±100 the full control effect; nearly all actives have a fitted effect of over 75% in size
Target sequence (Q96KQ7 913-1193 limits assumed): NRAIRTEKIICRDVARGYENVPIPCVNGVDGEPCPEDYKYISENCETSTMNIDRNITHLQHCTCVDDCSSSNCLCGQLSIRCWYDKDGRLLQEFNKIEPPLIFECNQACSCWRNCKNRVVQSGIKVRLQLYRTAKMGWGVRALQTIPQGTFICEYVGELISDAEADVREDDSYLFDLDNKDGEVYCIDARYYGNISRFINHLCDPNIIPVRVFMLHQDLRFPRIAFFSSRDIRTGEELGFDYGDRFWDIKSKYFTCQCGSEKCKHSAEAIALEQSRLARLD
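Methyltransferase reactions run at room temperature for 2 h (20 nM enzyme, 500 nM biotin-H3K9 peptide, 20 uM SAM) after a 15 min compound preincubation; product detected by AlphaScreen beads and anti-H3K9me1 antibody.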
BAZ2B inh – BAZ2B (human) inhibition | Q9UIF8 | AlphaScreen BAZ2B-H3K14Ac peptide displacement | Potency, µM (titrated, usually from 114 µM), for inactives: at the top dose activity change, negative = inhibition, usual class: inhibitors | 4.4% of 360,000 active; further: on the % scale 0 is the no-effect control and ±100 the full control effect; nearly all actives have a fitted effect of over 60% in size
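Complex of BAZ2B and biotin-H3K14Ac (50 nM apiece) forms over 30 min at RT, then faces library compounds up to 110 uM for another 30 min; AlphaScreen beads added, 20 min dark incubation, luminescence read.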
L3MBTL1 block – L3MBTL1 (human) inhibition; 0.66% of 230,000 active; AlphaScreen L3MBTL1–H3K9me1 peptide binding; Potency, µM (titrated, usually from 57.1 µM), inactives show at the top dose activity, negative = inhibition, usual class: inhibitors; Q9Y468; AID 485360; further: on the % scale 0 is the no-effect control and ±100 the full control effect; nearly all actives have a fitted effect of over 60% in size
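AlphaScreen proximity signal between nickel-chelate acceptor and streptavidin donor beads (final 10 ug/mL) reports binding of 50 nM L3MBTL1 to 75 nM biotin-H3 K9me1 peptide; complex incubated with compounds 30 min at room temperature; cefsulodin titration as control.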
HP1b binding inh – blocks HP1-beta chromodomain binding to methylated histone tails; P83916; AlphaScreen HP1-beta / biotin-H3K9me3 peptide binding; Potency, µM (series often up to 114 µM), for the others: at the top dose activity change, negative = inhibition, usual class: inhibitors; 0.56% of 390,000 active; AID 540317; further: nearly all actives have a fitted effect of over 70% in size
Target sequence (P83916 whole entry, looked up): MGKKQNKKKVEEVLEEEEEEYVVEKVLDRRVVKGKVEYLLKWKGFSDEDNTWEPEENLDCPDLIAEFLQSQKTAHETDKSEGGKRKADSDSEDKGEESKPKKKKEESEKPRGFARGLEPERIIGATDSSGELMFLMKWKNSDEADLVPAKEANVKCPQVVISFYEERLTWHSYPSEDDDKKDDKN
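Compound inhibition of the preformed complex between 50 nM HP1-beta and 50 nM biotinylated H3K9me3 peptide was read by AlphaScreen. Buffer was PBS pH 7.4 with 0.01% Tween-20. Incubations ran 30 min at room temperature, with 10 ug/mL donor/acceptor beads.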
JMJD2A Tudor – JMJD2A Tudor domain (human) inhibition; O75164; AlphaScreen JMJD2A-Tudor / H3K4me3 peptide binding; Potency, µM (top dose mostly 114 µM), for the others: top-dose activity change, negative = inhibition, actives largely listed as inhibitors; 4.4% of 390,000 active; further: on the % scale 0 is the no-effect control and ±100 the full control effect; nearly all actives have a fitted effect of over 50% in size
* hit, by the source's call; ? = inconclusive; / = no result shown; [ ] = dose if it differs, or a comment. Most compounds without a hit are left out; they make up all but 11% or so of the library. The call rests on the fitted dose curve; in most records, active means well fitted inhibition curve with a large enough effect; inconclusive means small, poorly fitted or top-dose-only effect; inactive means no such curve, though single readings can be large or run the other way. Potency means the concentration at half of the fitted maximal effect.

SMILES | G9a block | BAZ2B inh | L3MBTL1 block | HP1b binding inh | JMJD2A Tudor
Nc1cc(-c2ccc(Cl)cc2)nn1S(=O)(=O)c1cccc2nsnc12 | 40µM* | ? | / | -22% | 45µM*
Cc1ccc(C)c(SCC(=O)Nc2cc(C)nn2-c2ccc(F)cc2)c1 | 11µM* | 7% | 7% | / | /
COc1cccc(-c2nc(SCC(=O)NCC3CCCO3)c(-c3ccc(Cl)cc3)[nH]2)c1 (stereo not given) | -28%[59 µM] | -9% | / | 0% | -16%
Cc1nn(C)cc1/C=N\NC(=O)c1ccc2c(c1)c(C)c(C)n2Cc1ccccc1 | 20%[12.7 µM] | 45µM* | / | -28% | 56µM*
Cc1cc(C)cc(S(=O)(=O)c2cnc3ccccc3n2)c1 | 29% | 20% | -14% | ? | 11µM*
Cc1ccccc1NC(=O)CSc1ncc2c(n1)-c1ccccc1N(C)S2(=O)=O | -3%[59 µM] | -16% | / | 9% | -10%
CCCC1C2CN(C(C)C)CC=C2C(C#N)=C(N)C1(C#N)C#N (stereo not given) | 40µM* | -8% | -1% | 4% | ?
COc1ccc(-c2cc3nc(C4CCN(C(=O)OC(C)(C)C)CC4)c(C(=O)O)cn3n2)cc1 | 79µM* | -32% | 6% | 20% | -11%
CCc1ccc(CNC(=O)C2CCN(C(=O)c3ccc(-n4ccc5ccccc54)s3)CC2)cc1 | 0%[59 µM] | 0% | / | 20% | -13%
COc1ccc(Cc2nc(-c3ccc(Br)o3)no2)cc1OC | 50µM* | 2% | 6% | 41% | -6%
COc1ccc(OCC(=O)OCCNC(=O)c2cccnc2)cc1 | 32µM* | ? | 9% | 22% | 50µM*
Cc1cc(C)c2c(=O)cc(C(=O)Nc3sc4c(c3C(=O)NCC3CCCO3)CCCC4)oc2c1 (stereo not given) | -3%[59 µM] | -2% | / | 32% | -10%
Cc1cccc(C)c1NC(=O)C(c1ccccc1)N1CCC1=O (stereo not given) | 57%[12.7 µM] | 11% | 6% | -13% | 40µM*
CCOC(=O)N1CCN(C(=O)c2oc3ccc(S(=O)(=O)N4CC(C)CC(C)C4)cc3c2C)CC1 (stereo not given) | 26%[0.501 µM] | -29% | -5% | 38% | 0%[57.1 µM]
CCOC(=O)C1CCCN(c2ncnc3c2cnn3-c2ccc(C)c(Cl)c2)C1 (stereo not given) | 21%[59 µM] | 22% | / | 39% | 25%
CC(C(=O)O/N=C(\N)c1ccccn1)c1ccc([N+](=O)[O-])cc1 (stereo not given) | ? | 56µM* | / | 27% | -7%
CCc1nc(SCC(=O)Nc2ccc(C(=O)O)cc2)n[nH]1 | 45µM* | -4% | / | 92% | -14%
CSc1nnc(NC(=O)c2ccc(S(=O)(=O)N3CCOCC3)cc2)s1 | 10µM* | -4% | / | 56% | 5%
Oc1ccc(-c2nc(-c3ccc(O)c(O)c3)cs2)cc1 | 8.9µM* | ? | -28% | ? | 50µM*
Cc1nn(CCCC(=O)O)c(C)c1[N+](=O)[O-] | 2% | -17% | 0% | 36% | -8%
CCCn1cc(S(=O)(=O)c2cc(C)ccc2C)c(=O)c2cc(F)c(N3CCCCCC3)cc21 | 7%[59 µM] | -3% | / | 17% | -19%
COc1ccccc1N1CCN(/N=C/c2cccc(OC)c2OC)CC1 | 50µM* | 35µM* | -2% | ? | ?
COC(=O)c1c(C)sc(-c2c(-c3ccc(F)cc3)[nH]c3[nH]c(=O)[nH]c(=O)c23)c1O | ? | ? | / | 12% | ?
CCC(C)(C)NC(=S)Nc1ccccc1C | 10% | -16% | -4% | 33% | -16%
IC(I)I | 14µM* | / | / | / | /
SMILES | G9a block | BAZ2B inh | L3MBTL1 block | HP1b binding inh | JMJD2A Tudor
O=C(O)c1ccc(N/N=C/C=C/c2ccccc2)cc1 | 71µM* | ? | / | 7% | -31%
O=c1c(-c2cccs2)nc2cnc(N3CCOCC3)nc2n1-c1ccccc1 | 14%[0.501 µM] | / | / | / | /
Cc1c(C(=O)N(C)C2CCCCC2)sc2nc3ccc(N)cc3n12 | 25µM* | / | / | / | /
O=C(O)Cc1ccc(NS(=O)(=O)c2ccccc2Cl)cc1 | 22µM* | ? | -14% | 20% | -4%
CCOC(=O)CSc1nc2c(c(=O)[nH]c(=O)n2C)n1C/C=C(/C)Cl | 14µM* | 6% | 4% | -26% | -18%
C=CCSc1nc(N)c(NC(=O)c2ccco2)c(=O)[nH]1 | / | / | / | 29% | -6%
CN(Cc1ccccc1)C(=S)NC(=O)c1ccccc1 | 50µM* | -25% | -6% | 19% | -24%
COC(=O)c1ccc(NC(=O)CCn2cnnn2)cc1 | -1%[59 µM] | 8% | / | 41% | -2%
Cc1c(Cl)cccc1NC(=O)CSc1nc2ncccc2o1 | 4%[59 µM] | -12% | / | 8% | -10%
CCNCc1ccccc1OCc1ccccc1 | -5% | -27% | -1% | 59% | -2%
CSCCOC(=O)C1=C(C)Nc2ccc(C)cc2S1 | 25µM* | 45µM* | / | -67% | 79µM*
CCOC(=O)C1=C(C)Nc2ccccc2S1 | / | 40µM* | / | ? | ?
C=CCn1c(COc2cccc3cccnc23)nnc1SCC(=O)O | -3%[59 µM] | -1% | -8%[11.4 µM] | 17% | -7%
COC(=O)c1sc(N2C(=O)c3oc4ccccc4c(=O)c3C2c2cccc(O)c2)nc1C (stereo not given) | -12% | -4% | / | 0% | -14%
CN(CC(=O)Nc1ccc(N2CCOCC2)cc1)CC(=O)Nc1ccc(Cl)cc1[N+](=O)[O-] | 56µM* | 56µM* | -13% | ? | ?
O=c1[nH]cc(-c2ccccc2)c(=O)[nH]1 | -1% | -6% | 2% | 35% | -4%
O=C(COc1ccc(Cl)cc1[N+](=O)[O-])NC1CCCCC1 | -51% | ? | 0%[11.4 µM] | 7% | -32%
